INS-1E GSIS act: GLuc luminescence reporter in INS-1E cells, primary screen for activators of glucose-dependent secretion of insulin; INS-1E GLuc reporter insulin secretion, 2-3 h; activation, % at 16.6 µM; 370,000 tested, 0.61% active; AID 743287;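 active = lowest replicate activation of at least 40%, so every replicate reaches that level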
PGC1a acetyl inh: lowers PGC1a acetylation signal in U2OS cells; AID 651687; AlphaScreen anti-acetyl-lysine; with virally co-expressed GCN5 acetyltransferase; inhibition, % at 15.6 µM; 350,000 tested, 0.17% active;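 active = every replicate shows inhibition of at least 40%; inconclusive = mean inhibition at least 40% but some replicate below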
Env fusion inh: blocks HIV Env-driven cell-cell fusion | HeLa-JRFL Env/CEM21 cell fusion, luciferase | inhibition, % at 12.3 µM | 360,000 tested, 1.1% active | AID 651610;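 active = mean replicate inhibition score of at least 50 and every replicate individually at or above 50; inconclusive = only one of the two criteria met; inactive = mean below 50 and not all replicates reaching 50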
NSD2 HMT inh: NSD2 (human) methyltransferase inhibition; O96028; AID 743445; 310,000 tested, 0.54% active; NSD2 peptide methylation, AlphaScreen, 120 min; inhibition, % at 12.5 µM; in the data active = inhibition above about 50%
AF4-AF9 inh: MLL-AF4/AF9 protein interaction inhibition. P42568. AlphaScreen, biotin-AF4 peptide binding to FLAG-AF9. inhibition, % at 10 µM. 350,000 tested, 0.47% active. AID 651704;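 active = every replicate reaching a set inhibition limit, whatever the replicate mean, cut at about 25% in these data; inconclusive = mean inhibition reaches that limit but some replicates miss it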
Alpha interfer: counter-screen: AlphaScreen signal interference. AID 720494. shares compounds with AF4-AF9 inh. AC50, µM (series often up to 12 µM). signal luminescence. 530 tested, 45% active; cut-off not given, nearly all actives have AC50 up to about 14 µM
Alpha artifact: counter-screen for NSD2 inhibitors: AlphaScreen artifacts; AlphaScreen artifact counterscreen, preloaded methylated H4 peptide; 1,500 tested, 9.4% active; shares compounds with NSD2 HMT inh; AC35, µM (top dose mostly 10 µM); call rule not given here
Numbers stand for hits; - = inactive; ? = inconclusive; . = no result given. Rows were chosen to be rich in hits. Some 2.1% of all compounds tested hit in one or more screens of this group.

SMILES	INS-1E GSIS act	PGC1a acetyl inh	Env fusion inh	NSD2 HMT inh	AF4-AF9 inh	Alpha interfer	Alpha artifact
CC(Oc1ccc(Cl)cc1Cl)C(=O)NC(Cc1ccccc1)C(=O)O (centres undefined)	-	-	-	53	-	.	-
Cc1cc(N/N=C/c2ccc(O)cc2O)nc(N2CCOCC2)n1	-	-	-	-	-	.	.
Cc1ccc(O)c(CNc2cccc3cccnc23)c1	-	-	-	117.7	-	.	-
COCC(=O)N1C[C@@H](C)[C@@H](OC)CN(C)C(=O)c2ccc(NC(=O)Nc3cccc(F)c3)cc2OC[C@H]1C	-	-	.	.	.	.	.
CCOP(=O)(/C(C#N)=C(/O)c1ccccc1)c1ccccc1 (centres undefined)	-	-	-	-	-	.	.
C[C@@H]1CN([C@H](C)CO)C(=O)c2cc(NS(=O)(=O)c3ccccc3)ccc2O[C@@H](C)CCCCO[C@H]1CN(C)Cc1ccc(Cl)c(Cl)c1	-	-	-	.	-	.	.
CC(C)N(C(=O)Nc1ccc2nccnc2c1)C(C)C	.	-	.	-	.	.	.
CCN(CC)CCSc1nc2ccccc2c(=S)n1-c1ccccc1	-	.	-	108	34	-	-
CN(C)CCCNC(=O)C[C@H]1C[C@H](C(=O)N2CCCCC2)[C@@]2(C)c3[nH]c4cc(-c5ccco5)ccc4c3CCN2C1=O	-	-	-	.	-	.	.
COc1ccc(CCNC(=O)C(=O)NCc2ccccc2)cc1OC	.	.	.	-	.	.	.
COc1cc(N(C)C)ccc1C=c1c2ccccc2n2c1cc(-c1ccccc1)[n+]2C	-	-	-	85	84	2.1µM	1.5µM
COCCCNC(=S)Nc1cccc2ncccc12	-	.	-	86.1	-	.	-
Cc1ccc(N2CCOCC2)c2c1C(=O)c1ccccc1C2=O	-	.	-	57	64	10µM	4.3µM
COc1cccc(C(c2ccccc2)N2C3CCC2CN(S(=O)(=O)c2ccc(F)cc2)CC3)c1 (centres undefined)	-	-	-	-	-	.	.
O=C(c1ccco1)N1CCN(Cc2cc(=O)oc3cc(O)ccc23)CC1	.	-	-	-	-	.	.
Cc1cc(C)cc(OCCNC(=O)c2cc(S(=O)(=O)N3CCOCC3)ccc2F)c1	-	-	-	-	-	.	.
C[C@H]1CN([C@@H](C)CO)C(=O)c2cccc(NC(=O)Nc3ccccc3)c2O[C@@H]1CN(C)C(=O)Nc1ccccc1	-	-	-	.	-	.	.
CCOC(=O)[C@H]1[C@H]2COc3ccccc3[C@@H]2N2C(=O)c3cc(C)ccc3NC(=O)[C@@]12C	-	-	-	.	-	.	.
COc1ccc(S(=O)(=O)Nc2ccc3c(c2)C(=O)N([C@@H](C)CO)C[C@@H](C)[C@H](CN(C)C(=O)c2ccncc2)OCCCC[C@H](C)O3)cc1	-	-	-	.	-	.	.
Cc1ccc2c(c1)N(Cc1ccccc1)C(=O)C(C)S2 (centres undefined)	-	-	-	-	-	.	.
COc1cc(NCCCCCCN)c2ncccc2c1OC	-	-	-	.	43	-	.
Oc1ccc(NCc2cccc(OCc3ccc(F)cc3)c2)cc1	-	.	-	58.6	-	.	-
N#Cc1cc2ccncc2c2ccccc12	-	-	-	-	-	.	.
C(=C\c1ccncc1)/c1ccncc1	-	-	-	-	-	-	.
O=C1c2cccc(Cl)c2C(=O)c2c1cccc2N1CCCC1	.	-	.	73.9	.	.	1.14µM
SMILES	INS-1E GSIS act	PGC1a acetyl inh	Env fusion inh	NSD2 HMT inh	AF4-AF9 inh	Alpha interfer	Alpha artifact
CCOc1ccc(NC(=S)N2CCC(NC(=O)C3CCCCC3)CC2)cc1	-	.	-	57.1	-	.	-
C[C@H]1CCCCO[C@H](CN(C)Cc2ccc(Cl)c(Cl)c2)[C@@H](C)CN([C@@H](C)CO)C(=O)c2cc(NS(=O)(=O)c3ccc(F)cc3)ccc2O1	-	-	.	.	-	.	.
CCN1/C(=C/C(C)=C/c2sc3ccccc3[n+]2CC)Sc2ccccc21	-	-	-	112	66	6.3µM	5.5µM
CCOc1ccc(N2CC(C(=O)Nc3nnc(Cc4ccc(OC)cc4)s3)CC2=O)cc1 (centres undefined)	-	-	-	-	-	.	.
COc1ccc(C2=NNC(c3cccs3)=Nc3ccc(OC)cc32)cc1	.	-	.	51.0	.	.	-
NC(=O)C1CC(=O)N(c2ccc(OCc3ccc(F)cc3)cc2)C1 (centres undefined)	-	-	-	-	-	.	.
O=C(NCCN1CCOCC1)C(=O)NCC1CCCO1 (centres undefined)	-	.	.	-	.	.	.
COc1ccc(C(=O)CC(=O)c2ccccc2)cc1	-	-	-	-	-	.	.
CC(=O)c1ccc(OC2(C)CCN(Cc3ccc(C)cc3)C2)cc1 (centres undefined)	-	-	-	-	-	.	.
O=C(CN1CCCC1)N/N=C/c1c(O)ccc2ccccc12	-	-	-	-	38	5.7µM	.
CN(C)c1ccc(NC2=C(Cl)C(=O)c3ccccc3C2=O)cc1	-	.	-	58	64	1.9µM	8.8µM
O=C(c1cccnc1Cl)N(Cc1ccccc1)Cc1ccccc1	-	.	-	.	-	.	.
CCN(CC)CCNC(=O)c1ccc(NC(=O)c2cccc(S(=O)(=O)N3c4ccccc4CC3C)c2)cc1 (centres undefined)	-	-	-	-	31	-	.
CCOC(=O)n1c(=O)n(Cc2cccc(F)c2)c2ccccc21	-	-	-	-	-	.	.
Cc1c(N=C2C=CC(=O)c3ccccc32)c(=O)n(-c2ccccc2)n1C	-	-	-	89	35	-	-
Cc1nnc(N/N=C/c2ccc(-c3ccccc3F)o2)n1N	-	.	-	85	-	.	-
Cc1c(C)n(Cc2ccccc2)c2ccc(C(=O)OCCCN(C)C)cc12	-	-	-	90	-	.	-
O=c1[nH]nc(-c2ccc(NCCO)c([N+](=O)[O-])c2)c2ccccc12	-	-	-	-	-	.	.
O=[N+]([O-])c1ccc(N=Nc2c(Cl)cc(O)cc2Cl)cc1	-	-	85	.	52	14µM	.
CCn1c(N2CCN(C(=O)C34CC5CC(CC(C5)C3)C4)CC2)nc2ccccc21	.	-	.	.	.	.	.
O=C1C(=O)C(Cl)=C(Cl)C(Cl)=C1Cl	.	-	.	90.6	.	.	-
Cc1cccnc1NC(=O)c1ccc(S(=O)(=O)N2CC(C)OC(C)C2)cc1 (centres undefined)	-	.	-	50.4	-	.	-
CC1NC(=O)NC1CCCCCC(=O)Nc1ccc(F)cc1 (centres undefined)	-	.	-	103	93	0.68µM	1.9µM
COC1=CC(=O)c2nc(Cl)ccc2C1=O	-	.	-	127	-	.	-
O=C1Nc2c(Cl)cccc2C1=O	.	-	-	125.8	-	.	-
C[n+]1c(-c2ccc(C=NNC(=O)c3ccc(C(=O)NN=Cc4ccc(-c5cn6ccccc6[n+]5C)cc4)cc3)cc2)cn2ccccc21	.	-	-	-	78	-	.
Cc1cc2c(OCC(O)CNC3CCCCC3)cccc2[nH]1 (centres undefined)	-	-	-	54	29	-	-
COc1ccc(CNC(=O)COC(=O)c2nc3nc(C)cc(C)n3n2)cc1	-	-	.	-	-	.	.
COc1ccc(-c2oc3ccccc3c(=O)c2OC(C)=O)cc1	-	-	-	.	55	7.3µM	.

Source: PubChem (Broad Institute)
